According to PubChem BioAssay (Tox21):
Records with an inconclusive call do not appear. A call without a number means that no potency is given here. Calls of active or inactive are those of the source. The call rests on the fitted dose curve; in most records, active means well fitted cell-killing curve with a large enough effect in the repeat runs; inconclusive means weak or mixed curves; inactive means flat fitted curve, though single readings scatter.

Test: qHTS assay to identify small molecule antagonists of the estrogen receptor beta (ER-beta) signaling pathway - cell viability counter screen (AID 1259382); further: nearly all actives have a fitted effect of over 55% in size
Settings: ER-beta-UAS-bla HEK293T viability, CellTiter-Glo luminescence, 16 h; series mostly up to 92.4 µM
Text: U.S. Tox21 Program National Center for Advancing Translational Sciences [NCATS] NIH Chemical Genomics Center [NCGC] U.S. Environmental Protection Agency [EPA] National Institutes of Environmental Health Sciences [NIEHS] National Toxicology Program [NTP] U.S. Food and Drug Administration [FDA] Tox21 Assay Overview: Estrogen receptor (ER), a nuclear hormone receptor, plays an important role in development, metabolic homeostasis and reproduction. Two subtypes of ER, ER-alpha and ER-beta, have similar expression patterns with some uniqueness in both types. Endocrine disrupting chemicals (EDCs) and their interactions with steroid hormone receptors like ER causes disruption of normal endocrine function. To identify the compounds that inhibit ER signaling, an ER-beta-UAS-bla GripTite cell line (Life Technologies, Madison, WI, USA) containing a beta-lactamase reporter gene under the control of an UAS response element was used to screen Tox21 10K compound library. The cytotoxicity of the Tox21 compound library against the ER-beta-bla cell line was tested in parallel by measuring the cell viability using CellTiter-Glo assay in the same wells.
Tox21 Assay Protocol Summary: ER-beta-UAS-bla HEK293T cells were dispensed at 2,000 cells/4 uL of assay medium containing 2% charcoal stripped FBS per well into black wall/clear-bottom 1536-well plates using a Multidrop Combi (ThermoFisher Scientific, Waltham, MA) dispenser. After the assay plates were incubated at a 37C and 5% CO2 for 6 hr, 23 nL of compounds dissolved in DMSO, positive controls or DMSO only was transferred to the assay plate by a Pintool station (Kalypsys, San Diego, CA), followed by addition of 1 uL (1nM as final concentration) of 17-beta-estradiol (E2) in assay medium using a Flying Reagent Dispenser (FRD, Aurora Discovery, San Diego, CA). The plates were incubated at 37C and 5% CO2 for 16 hr. Then 1 uL of LiveBLAzer B/G FRET substrate was added using a Flying Reagent Dispenser, the plates were incubated at room temperature for 2 hours, and fluorescence intensity was measured by an Envision plate reader (PerkinElmer, Shelton, CT). For cell viability readout that measures cytotoxicity, 4 uL/well of CellTiter-Glo reagent was added into the assay plates using a FRD. After 30 min incubation at room temperature, the luminescence intensity in the plates was measured using a ViewLux (PerkinElmer) plate reader.
Potency means the concentration at half of the fitted maximal effect.

Row | Compound | Potency
1 | Cc1cccc2sc(N)nc12 | inactive
2 | CC1=C2[C@@H]([C@H](C)CC[C@H]2/C=C(\C)C(=O)O)[C@H](O)C1 | inactive
3 | CCCCC(CC)COS(=O)(=O)O (stereo not given) | inactive
4 | CC(C(=O)O)c1ccc(C(=O)c2cccs2)cc1 (stereo not given) | inactive
5 | C=C(C)c1ccccc1 | inactive
6 | CCCCOCCOC(=O)c1cccnc1 | inactive
7 | O=[N+]([O-])c1ccc2ncccc2c1 | inactive
8 | O=C(O)CNC(=O)c1ccccc1I | inactive
9 | COc1ccc(/C=C/C(=O)c2ccc(OC)cc2OC)cc1 | inactive
10 | O=C(O)c1ccc(O)cc1O | inactive
11 | CC[C@@H](CO)NCCN[C@@H](CC)CO | inactive
12 | CC[C@H]1OC(=O)[C@H](C)[C@@H](O[C@H]2C[C@@](C)(OC)[C@@H](O)[C@H](C)O2)[C@H](C)[C@@H](O[C@@H]2O[C@H](C)C[C@H](N(C)C)[C@H]2O)[C@](C)(O)C[C@@H](C)CN(C)[C@H](C)[C@@H](O)[C@]1(C)O | inactive
13 | CC(C)(C)NCC(O)COc1cccc2c1C[C@H](O)[C@H](O)C2 (stereo not given in full) | inactive
14 | CCOC(=O)N1CCC(Nc2ccc(Cl)cc2N)CC1 | inactive
15 | O=S(=O)(Cl)c1c(Cl)cccc1Cl | inactive
16 | CC(C)N(C)C | inactive
17 | O=C1NC(=O)c2cccc3cccc1c23 | inactive
18 | CCCCCCCCCCCCCCCCCC(=O)OCC(CC)CCCC (stereo not given) | inactive
19 | CC(C)(C)C(O)/C=C/c1ccc2c(c1)OCO2 (stereo not given) | inactive
20 | CCOC(=O)c1ccc(NC(=O)CN2CCCCC2)cc1 | inactive

Row | Compound | Potency
21 | CC(C)Cc1ccc(CC(=O)O)cc1 | inactive
22 | C[C@H](CS)C(=O)N1CCC[C@H]1C(=O)O | inactive
23 | COc1cc(C(C)=O)ccc1OCCCN1CCC(c2noc3cc(F)ccc23)CC1 | inactive
24 | CNC1CCCN(c2c(F)cc3c(=O)c(C(=O)O)cn(C4CC4)c3c2OC)C1 (stereo not given) | inactive
25 | CC(C)c1ccc(C#N)cc1 | inactive
26 | Cc1ccc2c(c1[N+](=O)[O-])C(=O)c1ccccc1C2=O | inactive
27 | c1ccc(CCCc2ccncc2)cc1 | inactive
28 | CN1CCCN(C(c2ccccc2)c2ccc(Cl)cc2)CC1 (stereo not given) | 13.3 µM (active)
29 | NC(=O)c1ccccc1[N+](=O)[O-] | inactive
30 | CC(C)c1ccc(C(=O)N=C(N)N)cc1S(C)(=O)=O | inactive
31 | Cc1c[nH]c2ccccc12 | inactive
32 | C1=CCC2CC=CC2C1 (stereo not given) | inactive
33 | CS(=O)(=O)c1ccc([C@@H](C[C@H]2CCC(=O)C2)C(=O)Nc2cnccn2)cc1Cl | inactive
34 | C=CC(=O)O | inactive
35 | C/C(C=O)=C\c1ccccc1 | inactive
36 | CNCc1ccc(NC(=O)c2c[nH]c3c2C(=O)CCC3)cc1 | inactive
37 | CSSc1ccoc1C | inactive
38 | CCCCC[C@H](O)/C=C/[C@H]1[C@H](O)CC(=O)[C@@H]1C/C=C\CCCC(=O)O | inactive
39 | Cc1ccc(Cl)cc1N | inactive
40 | Cc1ccc(N(CCO)CCO)cc1 | inactive
